Screen size: about 48,000 compounds; about 13,000 (27%) showed an effect of 50% or more. Some of the results follow.
What follows are compounds tested on Wolbachia pipientis (assay: Anti-Wolbachia Cell-Based Screen). Conditions: 5 µM.
Type: functional
Parameters: scale not given: in the data most compounds retested in dose-response had high values

SMILES	Percent Effect [%]
CN(C)S(=O)(=O)N1C[C@H]2CCC[C@@]2(COCC2CC2)C1	-7.001
N#CC1COCCN1S(=O)(=O)c1ccc(F)c(Br)c1 (stereo not given)	-8.72
Cn1ccnc1CNC(=O)Nc1ccc(OC2CCC2)c(F)c1	1.11
CNc1snc(C)c1C(=O)NC(C)CC(=O)c1cccs1 (stereo not given)	87.28
CCN(CC1COc2ccccc2O1)C(=O)C1=NN(C)C(=O)CC1 (stereo not given)	17.44
CCC(=O)NCc1cc(C2CC2)n(C2CCCC2)n1	-1.631
Cc1ccc(F)cc1C(=O)NCc1ccc(C(=O)O)o1	7.122
Cc1ccc(S(=O)(=O)NCCNC(=O)c2cncnc2C)cc1	2.217
CCCn1ccnc1-c1nccn1CCn1cnnc1	87.43
Cc1ccc(CNC(=O)Nc2nnc(C(C)C)s2)n1C	-5.821
COc1ccc(C(=O)NS(=O)(=O)c2ccc(C#N)cc2C(F)(F)F)cc1	-4.886
CC(=O)N[C@@H]1CN(Cc2ccccc2-n2nc(C)cc2C)C[C@H]1C(C)C	5.074
Cc1ccc2c(c1)OCCN2C(=O)c1ccc(=O)n(C)c1	10.97
CN(C)CCN(Cc1cccc(C(F)(F)F)c1)C(=O)c1cc[nH]n1	1.923
COc1cccc(CNC(=O)N2CCN3CCNC(=O)C3C2)c1 (stereo not given)	-4.227
COCCN1CCN(C(=O)c2ccc(C)cc2OC)[C@H]2CS(=O)(=O)C[C@H]21	5.009
CC(=O)NCC(=O)N1CCN(Cc2cccnc2)c2ncccc2C1	-23.25
Cc1ccc(Nc2c(C#N)c(=O)n(C)c(=O)n2C)cc1F	8.024
CC(=O)c1cc(CN2C[C@H]3CC[C@@H]2CN(Cc2c(C)noc2C)C3)cs1	0.576
COc1ccccc1C1Cn2c(C)cnc2CN1Cc1c[nH]nc1C (stereo not given)	184.6
Cc1cn[nH]c1C1CCCCN1C(=O)CCc1c(C)n[nH]c1C (stereo not given)	119.5
Cc1nc(CCC(N)=O)cc(C2CCCCN2S(C)(=O)=O)n1 (stereo not given)	110.4

SMILES	Percent Effect [%]
CCOC(=O)N(C)C1CCN(Cc2ccsc2)CC1	-3.636
CN(CCCN1CCCC1)[C@@H]1c2ccccc2C2(CCNCC2)[C@H]1O	1.656
COc1ncc(NS(=O)(=O)c2ccc(F)c(F)c2)c(OC)n1	-5.769
CN(Cc1cc(-c2ccccc2)no1)Cc1nccn1C	8.065
CC(C)OCc1ccccc1CNC(=O)C(C)S(=O)(=O)C(C)C (stereo not given)	93.94
CC(NCCn1cccn1)c1ccccc1F (stereo not given)	17.82
CN(C)C(=O)c1cc(-c2ccccc2)[nH]n1	125.1
CC(C)c1nnc(NCCS(C)(=O)=O)s1	-6.765
Cc1ccc2nc(C)c(C)c(C(=O)N3CCC4(CCO4)CC3)c2c1	-9.053
Cc1nc(C)n(CC2CN(Cc3cccc(C#N)c3)CCO2)n1 (stereo not given)	2.978
Cc1ccc(CNc2n[nH]c(C)n2)cc1	101.1
CNc1cncc(C2CCCN2C(=O)c2ccc3oc(C)cc3c2)n1 (stereo not given)	6.468
Cc1nc(N2CCOCC2)nc(C)c1NC(=O)Cc1ccc(Cl)cc1	-11.2
CN(C)Cc1cc(C2CCCCN2S(=O)(=O)c2cccc(Cl)c2)nn1C.Cl (stereo not given)	167.4
Cc1nc(CN2C(=O)C[C@@H]3[C@@H]2CCN3S(=O)(=O)C2CC2)cs1	97.85
CN(Cc1ccco1)C[C@H]1OC[C@@H]2CCN(Cc3ccsc3)C[C@@H]21.O=C(O)C(F)(F)F.O=C(O)C(F)(F)F	-7.864
Cc1ncccc1NC(=O)C1=NOC2(CCN(Cc3nccs3)C2)C1 (stereo not given)	10.83
Cn1cccc(NC(=O)NCc2cccc(CO)c2)c1=O	-1.059
Cc1cnn(CCC(=O)N2CCCC(c3cc(C(N)=O)[nH]n3)C2)c1 (stereo not given)	5.057
Cc1cc(CN(C)C(=O)CN2CCCCCC2=O)no1	104.9
CCc1oc(C(=O)NC(C)c2ncn[nH]2)cc1CN1CCCC1 (stereo not given)	82.75
CCn1ccnc1CN1CCN(c2ncnc3ccsc23)CC1C (stereo not given)	11.61

SMILES	Percent Effect [%]
Cn1ncc(C(=O)N2CCCC(n3cccn3)C2)c1C1CC1 (stereo not given)	3.227
COc1ccc2c(c1)C(C(=O)N(C)CCc1scnc1C)CC(=O)N2 (stereo not given)	13.25
O=C(O)C(F)(F)F.c1ccc(OCc2noc3c2CN(c2ncccn2)CC3)nc1	2.544
CNC(=O)[C@@]12CCO[C@@H]1CCN(S(=O)(=O)c1ccc(C)cc1)C2	8.759
CCOC(C)c1noc(CN2CCNCC2)n1 (stereo not given)	-2.697
CCN1CCN(C)C(=O)C12CCN(Cc1csc(C)n1)CC2.O=C(O)C(F)(F)F	113.1
Cc1nc(COCc2nc3c(o2)CN(C(=O)c2ccc[nH]2)C3)cs1.O=C(O)C(F)(F)F	-0.815
O=C(CCc1ccc(Br)cc1)NCCc1nnc[nH]1	7.079
CS(=O)(=O)Cc1ccc(C(=O)NCC2Cc3ccccc3O2)cc1 (stereo not given)	-4.65
CCCNC(=O)CSc1nnc2[nH]c(=O)c3c(n12)CCCC3	1.807
O=C(Cn1nc2c(cc1=O)CCCC2)NC(Cc1ccccc1)C(=O)O (stereo not given)	101
CC(C)C(C#N)N1CCN(C(=O)c2cc(-c3ccccn3)no2)CC1 (stereo not given)	-9.203
CCc1ccc2c(c1)C(CCNC(=O)CSC(F)(F)F)C(=O)N2 (stereo not given)	2.698
COc1ncccc1-c1cc(C(N)=O)ccn1	12.1
CCNC(=O)CNC(=O)Nc1cccc(Cl)c1SC(F)F	-15.46
Cc1[nH]nc(CCC(=O)NCC2CCN(C3CCCCC3)C2)c1C (stereo not given)	82.83
CCCc1nnc(NC2CCN(C3CCSCC3)CC2)o1	-8.087
COc1cccc(NC(=O)N2CC[C@@H]3CN(C)S(=O)(=O)[C@@H]3CC2)c1	108.6
CNS(=O)(=O)c1ccc(C(=O)N2CCCC2c2ccncc2)o1 (stereo not given)	101.5
CC(C)N(C)S(=O)(=O)N(C)Cc1cnn(C)c1	-10.04
O=C(C1CCC1)N1CCC2(COCc3cnc(-c4cccnc4)nc32)C1 (stereo not given)	-1.349

From ChEMBL document CHEMBL3988442, “University of Dundee, Small-Polar-MMV Screening Library” (2021)
